Measurements as given in PubChem BioAssay AID743279 (National Center for Advancing Translational Sciences (NCATS), 2014).
Hit rate of the full screen: of about 360,000 compounds, about 17,000 (4.7%) were called active. Another 5% or so got no clear call; they are omitted. Rule as the data show it: active = activity change below about -50%; inconclusive = mostly about -30% to -49%; inactive = weaker than that. For the sample, actives were picked, then their nearest neighbours and some compounds at random.

assay: qHTS for Inhibitors of Inflammasome Signaling: IL-1-beta AlphaLISA Primary Screen; settings: THP-1 LPS/ATP IL-1B secretion, 16 h; at 57.5 µM, active compounds read low
In short: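 Secreted IL-1B measured by AlphaLISA bead assay after 16 h compound exposure of THP-1 cells; compounds (final up to 57.5 uM) added 1 h before LPS (250 ng/mL) and ATP (1.25 mM) stimulation; lower signal means less secretion.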
% is scaled to controls: 0 for no effect and ±100 for the full control effect.

Activity change, active:
Cc1cc(C)c(C2C3=C(Nc4c2c(C)nn4-c2ccccn2)c2ccccc2C3=O)c(C)c1 (configuration not stated) -68.9%
CCC(=O)Nc1ccc(C(=O)CSc2nnc(CNc3ccc(Cl)cc3)o2)cc1OC -55.7%
COc1ccc(CC2c3cc(OC)c(OC)cc3CC[N+]2(C)CCC(=O)OCCCCCOC(=O)CC[N+]2(C)CCc3cc(OC)c(OC)cc3C2Cc2ccc(OC)c(OC)c2)cc1OC (configuration not stated) -63.5%
Cn1c(=O)c([N+](=O)[O-])c(Oc2ccccc2)c2ccccc21 -86.4%
Cc1c(NC(=O)CSc2cccc3cccnc23)c(=O)n(-c2ccccc2)n1C -96.5%
OC(CNCc1ccc(Cl)c(Cl)c1)c1ccccc1 (configuration not stated) -69.4%
Clc1ccc(-c2cc(C3CCNCC3)[nH]n2)c(Cl)c1 -79.9%
Cc1cccc(NC(=S)Nc2ccc(Cl)c(Cl)c2)c1 -89.5%
C=CCC[C@@H](Cc1ccc(F)cc1)C(=O)O[C@H](CNC(=O)[C@H](CC=C)CC(=O)N(CCO)Cc1ccccc1)c1ccccc1 -58.8%
Cc1ccc(Cn2c(C)nc3c(c2=O)c2nc4ccccc4nc2n3Cc2ccco2)cc1 -83.5%
Cc1ccc(C(C(=O)NCC2CCCO2)N(C(=O)c2snc(C(N)=O)c2N)c2ccc(C(C)C)cc2)o1 (configuration not stated) -54.6%
Nc1nc(NCCCN2CCOCC2)nc(Nc2ccccc2)c1[N+](=O)[O-] -59.1%
CCc1nc2ccc(C(=O)NCc3ccc(OC)cc3)cn2c1N(CC)Cc1cccc(Br)c1 -70.8%
CC(=O)N1CCN(S(=O)(=O)c2c(F)cc(F)c(Cl)c2F)CC1 -92.4%
O=C(Nc1ccc(C(=O)O)cc1)/C(=C/c1ccc([N+](=O)[O-])cc1)NC(=O)c1ccccc1 -62.1%
Cc1ccc(C)c(NC(=O)c2cc(-c3cc(C)cc(C)c3O)n[nH]2)c1 -93.5%
Cc1ccccc1C(OCCN(C)C)C1CCCCC1 (configuration not stated) -55.7%

Activity change, inactive:
COc1ccc(OC)c(S(=O)(=O)n2c([N+](=O)[O-])cnc2C)c1 0.96%
CCN(CC)CCN(C)C(c1ccnc2ccccc12)c1nnnn1-c1ccc2c(c1)OCCO2 (configuration not stated) -3.67%
C/C(=N/NC(=O)CC(=O)N/N=C(\C)c1ccc([N+](=O)[O-])cc1)c1ccc([N+](=O)[O-])cc1 26.9%
C[C@@H]1CN([C@@H](C)CO)C(=O)CCCn2cc(nn2)CO[C@H]1CN(C)S(=O)(=O)c1ccc(-n2cccn2)cc1 -5.6%
Cc1cc(=O)n2[nH]c(-c3cccc(Cl)c3)cc2n1 9.73%
Cc1ccc2nc(SCC(=O)NC3CCCC3)[nH]c2c1 -11.8%
Cc1ccccc1-c1csc(C(O)c2cccc(Cl)c2)n1 (configuration not stated) -11.7%
COc1ccc(C)cc1N(C(=O)Cn1nnc(-c2ccc(C)o2)n1)C(C(=O)NC1CCCC1)c1ccncc1 (configuration not stated) 7.77%
CCOc1ccc(/C=C(/C#N)c2nnc(N3CCOCC3)n2-c2ccccc2)cc1OC -13.1%
COc1ccc(S(=O)(=O)N2CCCCC2)cc1C(=O)NC1CCS(=O)(=O)C1 (configuration not stated) -14.7%
C=CCn1c(CC(=O)Nc2cccc(OC)c2)nnc1SCC(=O)NC1CCCCC1 -18.6%
C/C=C/C(=O)OCc1csc(CC(=O)Nc2ccccc2C)n1 13.6%
CN(Cc1ccccc1)C(=O)[C@@H]1CCCN1C(=O)[C@@H]1CCCN1C(=O)c1c(F)cccc1F 32.8%
COc1ccccc1NC(=O)C[n+]1ccccc1 33.7%
COC(=O)C1(C(=O)OC)C[C@H](c2ccccc2)N(Cc2ccccc2OC)[C@@H]1c1ccccc1 12.2%
OC(c1ccc(Cl)c(F)c1)c1ncc(-c2ccccc2Cl)[nH]1 (configuration not stated) 1.76%
Cc1ccc(S(=O)(=O)N2[C@@H](Cc3ccccc3)CO[C@H]2CC(=O)OCc2ccccc2)cc1 -0.839%
O=C(Nc1cccc(Br)c1)C1CC(=O)N(C2CCCC2)C1 (configuration not stated) 15.6%
O=C(O)CSc1c2c(nc3cc(C(=O)Nc4cccc(C(F)(F)F)c4)ccc13)CCCC2 -26.7%
Cc1nn(-c2ccccc2)c2c1c(C)c(CCC(=O)NCC1CCCO1)c(=O)n2C (configuration not stated) -20.2%
Cc1ccc(O)c(CNc2nc3ccccc3n2C)c1 -11.8%
O=C(Nc1ccc(OCCO)cc1)c1csc([C@H]2C[C@H](O)[C@@H](CO)O2)n1 4.57%
CCOC(=O)c1cnn2c(SC)ncnc12 -22.6%
c1ccc2c(NCC3CCCO3)nc(-c3ccncc3)nc2c1 (configuration not stated) -27.3%
CSc1ncnc2c1ncn2CCCNCC(C)c1ccccc1 (configuration not stated) 17.6%
CCOc1ccc(-n2c(SCC(=O)Nc3ccc(OC)cc3)nc3sc4c(c3c2=O)CCN(C)C4)cc1 -16%
CCOc1ccc(C(=O)CCC(=O)Nc2ccncc2)cc1 2.33%
CCN1CCN(C(=O)CCN2C(=O)c3ccccc3C2=O)CC1 15.8%
CCOC(=O)C1CCCN(C(=O)c2ccc(C)c(F)c2)CC1 (configuration not stated) 13%
Cc1cccc(C)c1NC(=O)COC(=O)c1ccccc1O 12.4%
OCc1ccc(OCCCOc2cccc3cccnc23)cc1 -1.1%
O=C(CN1CCCCC1)N1c2ccccc2Sc2ccc(C(F)(F)F)cc21 -13.4%
CC(C)(C)NC(=O)c1cc(NC(=O)c2ccco2)cc(NC(=O)c2ccco2)c1 3.33%
CCn1c(C)cc(=O)cc1-c1ccc(Cl)cc1 12.5%
COc1ccc(NC(=O)C[C@H]2C(=O)N(CCc3ccccc3)C[C@@H]2C)cc1 -9.78%
CCOC(=O)[C@]12CCC=C1N(CCC1=CCCCC1)C(=O)[C@H](CC(=O)NCc1ccc(C)o1)C2 13.9%
Cc1ccc(S(=O)(=O)N(C)c2ccc(OCC(=O)NC3=NCCS3)cc2)cc1 23%
COCCNc1nc(Nc2ccccc2Cl)c2sc(-c3ccccc3)cc2n1 -12.6%
Cc1c(C(=O)Nc2ccccc2)sc2nc3n(c(=O)c12)CCCCC3 -7.47%
O=C(c1ccc2nc(N3CCOCC3)sc2c1)N1CCN(c2ccc(Cl)cc2)CC1 1.67%
C[C@H](O)[C@@H]1C(=O)N2CCc3c([nH]c4ccccc34)[C@@H]2C[C@@H]1N(C)C(=O)Nc1ccc(F)cc1 -16.5%
COc1ccc(S(=O)(=O)N(C)C)cc1NC(=O)COC(=O)c1n[nH]c2ccccc12 -8.2%
COc1cc(/C=C/c2ccc(/C=C/c3cc(OC)c(OC)c(OC)c3)cc2)cc(OC)c1OC 94.5%
COc1ccc(C(=O)CCC(=O)Nc2cccnc2)c(OC)c1 -9.85%
CCCCNC(=O)CN1C(=O)NC(Cc2ccccc2)(Cc2ccccc2)C1=O 4.67%
CCCCn1c(N)c(N(CCOC)C(=O)c2sc3ccccc3c2Cl)c(=O)[nH]c1=O -21.6%
CC(=O)c1ccc(Nc2nc(C(N)c3ccccc3Cl)cs2)cc1 (configuration not stated) 49.4%
O=C1CCCC2=C1C(c1cccs1)CC(=O)N2c1ccc(F)cc1 (configuration not stated) 20.1%
CC(=O)Nc1cccc(-c2cc3nc(NCc4cccnc4)n(C)c(=O)c3s2)c1 -0.936%
COC(=O)C1C(=O)NCC1c1ccc(OC)cc1 (configuration not stated) 5.62%
N#CCCN(C(=S)Nc1ccc(Cl)c(Cl)c1)C1CCCCC1 -17.1%
Cc1nc(C(F)(F)F)ccc1C(=O)N1CCC1(C)C(=O)NS(=O)(=O)c1ccc(F)cc1F (configuration not stated) 20.5%
C#CCOCCOCCOCCNc1nc(N2CCN(C(=O)Cn3cc(CCO)nn3)CC2)nc(N2CCN(C(=O)Cn3cc(CCCN=C(N)N)nn3)CC2)n1 12.6%
Cc1ccccc1N/N=C/c1ccc(N2CCOCC2)cc1 0.147%
O=C(NNc1cc(Cl)ccc1Cl)c1cccnc1Cl -6.39%
COc1cccc2oc(CCc3ccccc3)cc(=O)c12 -5.15%
Cc1nnc(NC(=O)c2ccc3nccnc3c2)s1 -17.3%
CC(C(=O)NCCc1ccc(S(N)(=O)=O)cc1)N1C(=O)CC(C)(C)Sc2ccccc21 (configuration not stated) 25.8%
Clc1ccc(-n2nnnc2-c2cnc(-c3ccccn3)nc2-c2cccs2)cc1 -21.9%
Cc1cc(Br)cn2c(Cc3ccsc3)c(-c3ccc(C#N)cc3)nc12 -10.8%
Nc1ncnc2c1ncn2[C@@H]1O[C@H](C(=O)N2CCCN(Cc3ccccc3F)CC2)[C@@H](O)[C@H]1O 2.81%
CC(Cc1cccs1)N(Cc1ccc(Cl)cc1)C(=O)c1ccncc1 (configuration not stated) 20.4%
COCCCN(C(=S)Nc1c(C)cc(C)cc1C)C(C)c1ccncc1 (configuration not stated) 0%
CCCC(C)n1[nH]c(=O)c2c(C)cc(C)nc21 (configuration not stated) -13.2%
CC1(C(=O)Nc2cccc3c2CCCC3)CCN1C(=O)CCc1ccc(Cl)cc1Cl (configuration not stated) -9.96%
CCOC(=O)COc1nc(C)cc(C(F)(F)F)c1C#N -4.72%
Cc1noc(C)c1C(=O)N1CCC1(C)C(=O)NS(=O)(=O)c1ccc(C#N)cc1 (configuration not stated) -5.56%
CCCNC(=O)C1(C)CCN(Cc2ccc(Cl)c(Cl)c2)C1 (configuration not stated) 17.3%
C[C@@H]1CN([C@H](C)CO)C(=O)CCCn2cc(nn2)CO[C@H]1CN(C)S(=O)(=O)c1ccc(Oc2ccccc2)nc1 17.8%
CC1Cc2[nH][nH]c(=O)c2C(C2CCCC2)O1 (configuration not stated) 16.7%
